Among all 150,000 compounds or so, about 6,500 (4.3%) were called active. Roughly 12% stayed inconclusive and do not appear here. The sample as a whole holds a higher share of actives than the screen did. Unmarked numbers belong to inactive results. Calls follow the shape of the dose curve; as a rule, active = well fitted inhibition curve with a large enough effect (not every such curve was filed as active); inconclusive = small, poorly fitted or top-dose-only effect, or another doubt; inactive = no such curve, though single readings can be large or run the other way.
% is scaled to controls: 0 for no effect and ±100 for the full control effect; potency is read from the fitted curve at half-maximal effect.

For this assay, the target named is 15-hydroxyprostaglandin dehydrogenase [NAD(+)] (Homo sapiens) (UniProt P15428). In words: qHTS Assay for Inhibitors of HPGD (15-Hydroxyprostaglandin Dehydrogenase). Particulars: purified HPGD, NADH fluorescence kinetic, PGE2 substrate; activity change, negative = inhibition: hits give low values. The procedure, abridged: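 NADH formation kinetics: reaction with 30 uM PGE2 and 1 mM NAD+ (final), 20 nM enzyme, Tris-HCl pH 8 with Tween 20, after 15 min compound preincubation at room temperature. Fluorescence change, last versus first of five reads.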
15-hydroxyprostaglandin dehydrogenase [NAD(+)] (Homo sapiens), sequence (P15428 whole entry, looked up): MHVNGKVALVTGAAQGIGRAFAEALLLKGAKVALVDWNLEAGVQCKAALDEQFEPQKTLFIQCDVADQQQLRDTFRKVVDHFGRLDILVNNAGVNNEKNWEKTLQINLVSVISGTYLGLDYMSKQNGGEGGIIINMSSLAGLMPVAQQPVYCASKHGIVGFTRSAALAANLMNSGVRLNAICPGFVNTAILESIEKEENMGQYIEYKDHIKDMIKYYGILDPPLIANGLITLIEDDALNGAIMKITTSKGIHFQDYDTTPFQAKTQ
As to `CC1=C(C/C=C(\C)CCCC(C)CCCC(C)CCCC(C)C)C(=O)c2ccccc2C1=O` (stereo unspecified), the activity change, negative = inhibition is -10.7%. As for `O=S(=O)(NCCc1ccncc1)c1ccccc1`, the activity change, negative = inhibition is -10.2%. In the case of `N/C(=N\OC(=O)CC1CCCCC1)c1ccccc1`, the activity change, negative = inhibition is -21.9%.

As to `CN(c1ccccc1)S(=O)(=O)c1cccc(NC(=O)Cc2c(F)cccc2Cl)c1`, the activity change, negative = inhibition is -8.06%.

With `O=C(Oc1ccccc1)c1ccc2nccnc2c1`, the activity change, negative = inhibition was -13%. With `CCC(C)NC(=O)c1ccccc1NC(=O)c1ccccc1N(C)S(C)(=O)=O` (stereo unspecified), the activity change, negative = inhibition is 1.34%. In the case of `Cc1ccc(NC(=O)CSCC(=O)N2CCOCC2)cc1`, the activity change, negative = inhibition was 2.74%. As to `CCOc1ccc(-c2n[nH]c(=S)n2/N=C/c2cc3c(cc2[N+](=O)[O-])OCO3)cc1`, the Potency was 3.55 µM (active). Turning to `c1ccc(CSc2nnc(-c3ccco3)c(-c3ccco3)n2)cc1`, the Potency is 4.47 µM (active). Take `CCCn1c(C(O)c2ccc(OCC)cc2)nc2ccccc21` (stereo unspecified): the activity change, negative = inhibition is -9.25%. Regarding `CCOc1cc(C(=O)OCC(=O)Nc2cccc(C)c2)ccc1OCC(=O)N1CCOCC1`, the activity change, negative = inhibition is -18.5%. For the compound `Brc1ccc(/C=N/N2CCN(C3c4ccccc4-c4ccccc43)CC2)s1`, the activity change, negative = inhibition was -4.34%. Turning to `COc1ccnc(Oc2ccccc2)n1`, the activity change, negative = inhibition is -1.44%. For the compound `CCOc1cc(-c2noc(CCC(=O)N3CCOCC3)n2)ccc1OC`, the activity change, negative = inhibition is -8.81%. As to `CC1(C)CCCC2=C1CC1C(=O)N(c3ccccc3)C(=O)C1C2` (stereo unspecified), the activity change, negative = inhibition was 0.735%. `COc1ccccc1CNC(=O)c1ccc(SC)cc1OC`: the Potency was 22.4 µM (active). Consider `Nc1ccc(Nc2ccccc2)cc1`, for which the activity change, negative = inhibition is -5.62%. As to `Nc1nc(SCC(=O)NN(c2ccccc2)c2ccccc2)n[nH]1`, the activity change, negative = inhibition was -3.02%.

In the case of `Cc1nnc(SCC(=O)N2CCOCC2)[nH]c1=O`, the activity change, negative = inhibition is -12.2%. With `O=C1C2C3C=CC(C4CC34)C2C(=O)N1c1nccs1` (stereo unspecified), the activity change, negative = inhibition was -6.02%. In the case of `Cc1ccc(/C=C(\C#N)C(=O)Nc2cccc3ncccc23)o1`, the Potency is 39.8 µM (active).

Take `CCCCOC(=O)Cn1c(=N)n(CCN(CC)CC)c2ccccc21`: the activity change, negative = inhibition is -7.8%. Regarding `Cc1ccc(NC(=O)CC2S/C(=N/N=C3\CCCc4ccccc43)NC2=O)cc1` (stereo unspecified), the activity change, negative = inhibition was -13.9%. On to `O=C(CCCCCNC(=O)c1ccccc1)N/N=C/c1ccccc1`, for which the activity change, negative = inhibition is -2.21%. `COc1ccc(NC(=S)NCC2CCN(c3ccc(OC)cc3)C2)cc1` (stereo unspecified): the activity change, negative = inhibition was -3.49%. As for `C/C(=N\NC(=O)c1ccccc1C)c1ccc(N2CCOCC2)cc1`, the activity change, negative = inhibition was -15.3%.

Source of the values: PubChem BioAssay AID894 (National Center for Advancing Translational Sciences (NCATS), 2007).
